Assay results as given in PubChem BioAssay AID1159580 (chemical genetic matrix, 2015).
Several values for one entry are separate records, joined by “and”; a condition that tells them apart may be missing. Identical values can stand only once. Out of some 5,500 compounds screened, about 2,000 (36%) were called active. Inconclusive results (about 18%) are left out. Rule as the data show it: active = normalized growth mostly below about 0.91 (no sharp cut-off); inconclusive = no clear call, values can overlap the other calls; inactive = mostly above about 0.92. This is one part of the list.

Assay: chemical genetic growth profiling, strain panel (AID 1159580);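 also: tested at 20 µM; growth read once vehicle control cultures reached saturation at 30 °C; 1 = growth at the plate median or of vehicle wells; lower values mean less growth of the strain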
Details: S. cerevisiae deletion strains, growth OD

Measured: normalized growth

N#Cc1ccc2c(c1)N(CCCN1CCC(O)CC1)c1ccccc1S2
active: locus YDR392W, strain spt3, stronger effect = lower value 0.72
inactive: locus YAL013W, strain DEP1, stronger effect = lower value 1 | locus YAL021C, strain ccr4, stronger effect = lower value 1.01 | locus YAL026C, strain drs2, stronger effect = lower value 0.99 | locus YAL030W, strain snc1, stronger effect = lower value 0.999 | locus YBL061C, strain skt5, stronger effect = lower value 0.984 | locus YBR009C, strain hhf1, stronger effect = lower value 0.953 | locus YBR021W, strain FUR4, stronger effect = lower value 1 | locus YBR023C, strain chs3, stronger effect = lower value 0.982 | locus YBR171W, strain sec66, stronger effect = lower value 1 | locus YBR229C, strain ROT2, stronger effect = lower value 1.02 | locus YBR231C, strain swc5, stronger effect = lower value 0.994 | locus YBR279W, strain paf1, stronger effect = lower value 0.987 | locus YCL011C, strain gbp2, stronger effect = lower value 0.989 | locus YCL016C, strain dcc1, stronger effect = lower value 0.987 | locus YCL029C, strain bik1, stronger effect = lower value 1.03 | locus YCL061C, strain MRC1, stronger effect = lower value 0.992 | locus YCL069W, strain vba3, stronger effect = lower value 0.993 | locus YCR088W, strain abp1, stronger effect = lower value 0.996 | locus YDL005C, strain med2, stronger effect = lower value 0.991 | locus YDL035C, strain GPR1, stronger effect = lower value 1.01 | locus YDL040C, strain nat1, stronger effect = lower value 0.975 | locus YDL074C, strain BRE1, stronger effect = lower value 1 | locus YDL101C, strain DUN1, stronger effect = lower value 1 | locus YDL134C, strain PPH21, stronger effect = lower value 1.01 | locus YDL185W, strain tfp1, stronger effect = lower value 1.03 | locus YDL192W, strain arf1, stronger effect = lower value 1.03 | locus YDR001C, strain nth1, stronger effect = lower value 0.992 | locus YDR069C, strain doa4, stronger effect = lower value 0.995 | locus YDR101C, strain arx1, stronger effect = lower value 1.01 | locus YDR137W, strain rgp1, stronger effect = lower value 1.02 | locus YDR150W, strain NUM1, stronger effect = lower value 0.999 | locus YDR159W, strain sac3, stronger effect = lower value 0.979 | locus YDR162C, strain NBP2, stronger effect = lower value 1.02 | locus YDR195W, strain ref2 1 | locus YDR297W, strain sur2, stronger effect = lower value 0.99 | locus YDR318W, strain mcm21, stronger effect = lower value 1.02 | locus YDR334W, strain swr1, stronger effect = lower value 0.996 | locus YDR335W, strain msn5, stronger effect = lower value 0.996 | locus YDR388W, stronger effect = lower value 1.03 | locus YDR502C, strain sam2, stronger effect = lower value 1.01 | locus YEL003W, strain gim4, stronger effect = lower value 1 | locus YEL037C, strain rad23, stronger effect = lower value 0.996 | locus YEL061C, strain CIN8 (second series), stronger effect = lower value 0.994 | locus YEL061C, strain CIN8, stronger effect = lower value 1 | locus YER015W, strain faa2, stronger effect = lower value 1 | locus YER016W, strain bim1, stronger effect = lower value 0.996 | locus YER110C, stronger effect = lower value 1.02 | locus YER111C, strain swi4, stronger effect = lower value 0.984 | locus YER155C, strain BEM2 (second series), stronger effect = lower value 0.912 | locus YER155C, strain BEM2, stronger effect = lower value 1 | locus YER167W, strain BCK2, stronger effect = lower value 1.01 | locus YFR010W, strain ubp6, stronger effect = lower value 0.999 | locus YGL078C, strain dbp3, stronger effect = lower value 1.01 | locus YGL086W, strain mad1, stronger effect = lower value 1.02 | locus YGL167C, strain pmr1, stronger effect = lower value 0.995 | locus YGL173C, strain kem1, stronger effect = lower value 0.991 | locus YGL227W, strain vid30, stronger effect = lower value 0.996 | locus YGL240W, strain doc1, stronger effect = lower value 0.97 | locus YGL248W, strain PDE1, stronger effect = lower value 1.01 | locus YGL253W, strain hxk2, stronger effect = lower value 0.991 | locus YGR078C, strain PAC10, stronger effect = lower value 0.998 | locus YGR135W, strain pre9, stronger effect = lower value 1.01 | locus YGR229C, strain SMI1, stronger effect = lower value 1 | locus YGR252W, strain gcn5, stronger effect = lower value 1.01 | locus YHR013C, strain ard1, stronger effect = lower value 0.897 | locus YHR027C, strain rpn1, stronger effect = lower value 0.997 | locus YHR030C, strain SLT2, stronger effect = lower value 1.01 and 1.03 | locus YHR079C, strain IRE1 (second series), stronger effect = lower value 1.02 | locus YHR079C, strain IRE1, stronger effect = lower value 1.04 | locus YHR094C, strain hxt1, stronger effect = lower value 1.02 | locus YHR129C, strain ARP1, stronger effect = lower value 1 | locus YHR142W, strain chs7, stronger effect = lower value 0.997 | locus YHR200W, strain rpn10, stronger effect = lower value 1.02 | locus YIL066C, strain RNR3, stronger effect = lower value 1.01 | locus YIL073C, strain SPO22, stronger effect = lower value 1.03 | locus YIL125W, strain kgd1, stronger effect = lower value 1.03 | locus YIR030C, strain dcg1, stronger effect = lower value 1.03 | locus YJL092W, strain hpr5, stronger effect = lower value 1 | locus YJL095W, strain BCK1 (second series), stronger effect = lower value 0.988 | locus YJL095W, strain BCK1, stronger effect = lower value 0.983 and 1.04 | locus YJL115W, strain asf1, stronger effect = lower value 0.994 | locus YJL129C, strain trk1, stronger effect = lower value 0.994 | locus YJL134W, strain LCB3, stronger effect = lower value 1 | locus YJL154C, strain vps35, stronger effect = lower value 0.987 | locus YJL164C, strain tpk1, stronger effect = lower value 0.992 | locus YJL166W, strain qcr8, stronger effect = lower value 0.997 | locus YJL168C, strain set2, stronger effect = lower value 1.02 | locus YJL187C, strain SWE1 (second series), stronger effect = lower value 1.01 | locus YJL187C, strain SWE1, stronger effect = lower value 0.998 | locus YJR043C, strain POL32, stronger effect = lower value 1.01 | locus YJR066W, strain TOR1, stronger effect = lower value 0.955
